The record followed here is PubChem BioAssay.

Structures are written as SMILES. Activity calls are given as the source filed them.

Assay [1] concerns Plasmodium falciparum Sir2 (PF13_0152, Sir2A). Description: pfSir2 binders on small-molecule microarrays, primary screen, biochemical, small-molecule microarray, 635 nm fluorescence (AID 1098).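 Also: score merges spot fluorescence intensity with its signal-to-noise ratio.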 The following applies: small-molecule microarray binding, fluorescence 635 nm; higher = more signal.
Assay [2] can be described thus: small-molecule microarray binders of probe aDKK1, primary screen, biochemical, biotinylated probe, 635/667 nm fluorescence (AID 1099).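 Also: score merges 667nm spot fluorescence with signal to noise across triplicate slides; reference of the scale not given here.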 The following applies: higher = more signal.
A short description of assay [3]: small-molecule microarray binders of probe aCHRDL2, primary screen, biochemical, biotinylated probe, 635/667 nm fluorescence (AID 1100). The following applies: higher = more signal.
Assay [4] can be described thus: splicing luciferase reporter signal modulators, primary screen, spliceosome inhibition project, cell-based, HEK293, splice +/- reporter (AID 1101).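 Also: HEK293 cells carrying a splicing-competent luciferase reporter gene; test concentration not given here.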 The following applies: luminescence, 24 h, higher = more signal, called active from +8 up or from −8 down.
In assay [5] the target is Fibroblast growth factor 10 (Homo sapiens) (UniProt O15520). Description: FGF10 binders on small-molecule microarrays, primary screen, biochemical, small-molecule microarray, 635 nm fluorescence (AID 1102). The conditions noted are these: FGF10 binding, fluorescence 635 nm, higher = more signal.
Fibroblast growth factor 10 (Homo sapiens), sequence (O15520 whole entry, looked up): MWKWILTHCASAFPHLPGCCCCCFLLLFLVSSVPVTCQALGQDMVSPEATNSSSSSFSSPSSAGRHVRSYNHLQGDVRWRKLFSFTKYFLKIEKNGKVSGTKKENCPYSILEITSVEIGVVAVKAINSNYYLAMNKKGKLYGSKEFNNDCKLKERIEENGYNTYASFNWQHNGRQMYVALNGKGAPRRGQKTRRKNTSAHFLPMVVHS
Assay [6] concerns glycogen synthase kinase-3 (GSK3A per assay name; protocol says GSK3B). As to the kind of experiment: GSK3 binders on small-molecule microarrays, primary screen, biochemical, small-molecule microarray, 635 nm fluorescence, GSK3A (AID 1103). Also: the record names both GSK3A and GSK3B. The conditions noted are these: small-molecule microarray binding, fluorescence 635 nm; higher = more signal.
The target in assay [7] is Epidermal growth factor receptor (Homo sapiens) (UniProt P00533). As to the kind of experiment: EGFR binders on small-molecule microarrays, primary screen, biochemical, small-molecule microarray, 635 nm fluorescence (AID 1104).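 Also: score merges 667 nm emission intensity with spot signal to noise over triplicate slides.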 The conditions noted are these: EGFR binding, higher = more signal.
Epidermal growth factor receptor (Homo sapiens), sequence (P00533 whole entry, looked up): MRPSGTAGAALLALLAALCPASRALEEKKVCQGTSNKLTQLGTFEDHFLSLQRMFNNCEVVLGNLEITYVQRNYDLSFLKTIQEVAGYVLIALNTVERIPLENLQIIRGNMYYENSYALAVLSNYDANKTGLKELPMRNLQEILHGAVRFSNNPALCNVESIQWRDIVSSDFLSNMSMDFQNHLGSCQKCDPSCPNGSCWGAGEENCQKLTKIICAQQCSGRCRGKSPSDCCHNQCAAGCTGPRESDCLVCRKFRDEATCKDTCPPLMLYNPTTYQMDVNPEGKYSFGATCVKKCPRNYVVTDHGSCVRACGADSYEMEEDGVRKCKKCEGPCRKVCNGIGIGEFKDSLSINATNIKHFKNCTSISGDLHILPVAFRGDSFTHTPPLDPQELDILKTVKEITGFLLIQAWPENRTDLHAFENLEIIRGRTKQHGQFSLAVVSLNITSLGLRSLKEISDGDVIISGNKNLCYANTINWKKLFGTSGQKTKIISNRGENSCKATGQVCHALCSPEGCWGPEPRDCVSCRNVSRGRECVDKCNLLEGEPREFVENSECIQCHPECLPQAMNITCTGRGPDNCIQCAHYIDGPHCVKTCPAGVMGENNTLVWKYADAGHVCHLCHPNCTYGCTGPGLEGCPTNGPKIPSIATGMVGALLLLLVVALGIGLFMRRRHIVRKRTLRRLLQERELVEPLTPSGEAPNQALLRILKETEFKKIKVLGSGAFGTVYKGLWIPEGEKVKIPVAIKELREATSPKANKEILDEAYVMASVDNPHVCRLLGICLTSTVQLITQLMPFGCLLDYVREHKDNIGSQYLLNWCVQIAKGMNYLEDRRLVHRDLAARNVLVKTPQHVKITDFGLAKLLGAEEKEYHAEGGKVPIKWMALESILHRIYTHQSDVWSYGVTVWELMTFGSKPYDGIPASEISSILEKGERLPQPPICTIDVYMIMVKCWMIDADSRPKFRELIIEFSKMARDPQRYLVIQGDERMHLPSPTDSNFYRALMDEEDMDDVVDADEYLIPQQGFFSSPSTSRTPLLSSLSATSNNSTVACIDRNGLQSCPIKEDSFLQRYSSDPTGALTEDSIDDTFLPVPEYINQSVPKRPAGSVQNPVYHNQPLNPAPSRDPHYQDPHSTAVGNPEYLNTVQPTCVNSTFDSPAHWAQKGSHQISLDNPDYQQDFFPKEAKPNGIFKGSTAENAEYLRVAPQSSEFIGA
The target in assay [8] is Follistatin-related protein 3 (Homo sapiens) (UniProt O95633). Description: FSTL3 binders on small-molecule microarrays, primary screen, biochemical, small-molecule microarray, 635 nm fluorescence (AID 1105).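 Also: score merges emission near 667 nm and signal to noise per printed spot across three slides.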 The conditions noted are these: FSTL3 binding, higher = more signal.
Follistatin-related protein 3 (Homo sapiens), sequence (O95633 whole entry, looked up): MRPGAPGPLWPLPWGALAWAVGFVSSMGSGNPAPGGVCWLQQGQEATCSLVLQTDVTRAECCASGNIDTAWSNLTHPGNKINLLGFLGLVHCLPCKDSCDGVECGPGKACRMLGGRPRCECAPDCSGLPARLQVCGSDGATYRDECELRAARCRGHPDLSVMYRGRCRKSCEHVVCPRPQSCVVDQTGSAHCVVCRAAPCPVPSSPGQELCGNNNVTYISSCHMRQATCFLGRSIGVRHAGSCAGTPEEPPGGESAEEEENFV
Assay [9] concerns the target Dickkopf-related protein 1 (Homo sapiens) (UniProt O94907). As to the kind of experiment: DKK1 binders on small-molecule microarrays, primary screen, biochemical, small-molecule microarray, 635 nm fluorescence scan (AID 1106).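 Also: score merges emission near 667 nm with signal to noise over three replicate slides.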 The conditions noted are these: DKK1 binding, higher = more signal.
In assay [10] the test system is Inhibin beta A chain (activin A). Description: INHBA (activin A) binders on microarrays, primary screen, biochemical, small-molecule microarray, 635 nm fluorescence scan (AID 1107).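 Also: mouse activin A protein probed at 4.33 µg/mL on printed slides; score merges bound-protein fluorescence near 667 nm with spot signal-to-noise.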 The conditions noted are these: small-molecule microarray binding, higher = more signal.

Dickkopf-related protein 1 (Homo sapiens), sequence (O94907 whole entry, looked up): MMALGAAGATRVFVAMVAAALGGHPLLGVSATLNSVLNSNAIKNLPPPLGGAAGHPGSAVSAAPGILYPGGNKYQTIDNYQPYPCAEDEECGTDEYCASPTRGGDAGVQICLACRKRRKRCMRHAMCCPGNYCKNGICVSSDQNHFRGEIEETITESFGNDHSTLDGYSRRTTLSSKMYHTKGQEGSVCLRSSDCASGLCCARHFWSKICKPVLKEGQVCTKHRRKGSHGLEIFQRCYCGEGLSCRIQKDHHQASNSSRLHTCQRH

Turning to `O=C1[C@H]2C=C(I)[C@H](C[C@@H]2OCCOCCO)[C@@]12CO2`, the composite z-score is 0.558 in assay [1]; -0.261 in assay [2]; -0.751 in assay [3]; 0.954 in assay [5]; 0.671 in assay [6]; 0.83 in assay [7]. Also, the composite z-score in assay [8] was 1.12; in assay [9] it was 0.459; in assay [10], 0.555. Besides, the z-score in [4] is -0.0672 (inactive).

`O=C1OCCC=C[C@H]2OC34C=CCN(Cn5nnc6ccccc65)C(=O)[C@H]3N(CCCO)C(=O)[C@@H]4C12` (stereo not given in full): the composite z-score in [1] is -0.783; in assay [2] it was -0.264; in assay [3], 0.0963; in [5], -0.583; in [6] it was -0.789; in assay [7] it was -0.72. Besides, the composite z-score in assay [8] is -1.46; in assay [9], -0.454; in assay [10] it was 0.148. Also, the z-score in [4] was -1.05 (inactive).

With `Cn1cccc1C(O)C1C=CC2C(=O)N(c3ccccc3)C(=O)C2N1Nc1ccccc1` (stereo not given), the composite z-score is 1.19 in assay [1]; 0.966 in [2]; 1.04 in [3]; 1.3 in assay [5]; 1.27 in assay [6]; 0.671 in assay [7]. The values for the composite z-score in assay [8], in [9] and in assay [10] were 1.41, 0.456 and 0.865, respectively. Also, the z-score in assay [4] is -0.441 (inactive).

On to `COCCOC(=O)N1C(=O)[C@@]2(c3cc(C#CCC(C(=O)OC)C(=O)OC)ccc31)[C@H](c1ccc(OCCO)cc1)N1[C@H](c3ccccc3)[C@H](c3ccccc3)OC(=O)[C@H]1[C@@H]2C(=O)N1CCc2cc(OC)c(OC)cc2C1`, for which the composite z-score in assay [1] is 0.752; in assay [2] it was 0.258; in [3] it was 0.0031; in [5], 1.4; in assay [6], 1.31; in [7], 0.76. The composite z-score in assay [8] was found to be 1.28; in assay [9], 0.411; in [10], 0.622. For the same molecule, in assay [4], the z-score is 0.414 (inactive).

As to `COc1ccc([Si](C)(C)[C@@H]2[C@@H](CC(=O)N3Cc4ccccc4C[C@H]3CO)O[C@]3(C(=O)N(Cc4ccc(N5C(=O)c6cccc7cccc5c67)cc4)c4ccccc43)[C@H]2C)cc1`, the composite z-score in assay [1] was 0.68; in [2], -0.0502; in [3], -0.0445; in assay [5], 1.31; in [6], 1.27; in assay [7], 1.2. The figures for the composite z-score in assay [8], in assay [9] and in assay [10] were 1.24, 1.12 and 0.772, respectively. The z-score in assay [4] was 1.54 (inactive).

In the case of `CCCNC(=O)[C@@]1(Sc2ccc(C)cc2)CC(=O)N(C2Cc3ccccc3C2)[C@@H]1c1ccc(CO)cc1I`, the composite z-score was 0.401 in assay [1]; 0.551 in assay [2]; 0.7 in [3]; -0.189 in assay [5]; -0.0794 in [6]; -0.172 in assay [7]. Besides, the composite z-score is -0.268 in [8], -0.236 in assay [9] and 1.04 in assay [10]. Also, the z-score in [4] is -0.272 (inactive).

As to `CCC#CCN(Cc1ccccc1Br)[C@H](/C=C/C1CC1)[C@@H](O)Cc1ccccc1`, the composite z-score in [1] is -0.306; in [2], 0.0547; in assay [3], 0.952; in [5] it was -0.924; in assay [6] it was -0.0916; in assay [7], -1.03. The results for the composite z-score in [8], in [9] and in assay [10] were -0.583, -0.642 and 0.384, respectively. The z-score in [4] was -0.739 (inactive).

Consider `CC[C@@H]1C=C(C(=O)O)[C@H](c2ccccc2)N1S(=O)(=O)c1ccc(C)cc1`, for which the composite z-score in assay [1] is 1.69; in [2] it was 0.748; in [3] it was 0.853; in [5], 0.825; in assay [6], 0.52; in assay [7], -0.482. Further, the figures for the composite z-score in assay [8], in assay [9] and in assay [10] were 0.0194, -0.294 and 0.941, respectively. Moreover, the z-score in assay [4] is 0.0795 (inactive).

`CCCCC(CC)C(O)C1C=CC2C(=O)N(c3ccccc3)C(=O)C2N1Nc1ccccc1F` (stereo not given): the composite z-score in assay [1] is 1.02; in assay [2], 0.36; in assay [3] it was 0.852; in assay [5], 0.944; in assay [6], 1.23; in [7] it was -0.187. Moreover, the composite z-score in assay [8] was 0.517; in assay [9] it was -0.505; in assay [10] it was 0.744. Moreover, the z-score in assay [4] was -0.561 (inactive).

Consider `O=C1C2C=CC(C(O)c3ccco3)N(Nc3ccccc3F)C2C(=O)N1c1ccccc1` (stereo not given), for which the composite z-score is 0.926 in assay [1]; 0.497 in [2]; 1.01 in [3]; 0.285 in assay [5]; 0.179 in assay [6]; -0.14 in assay [7]. Moreover, the composite z-score in [8] amounted to 0.338; in assay [9], 0.326; in [10] it was 0.75. In addition, the z-score in assay [4] is 0.901 (inactive).

For `COc1ccc([Si](C)(C)[C@@H]2[C@@H](CC(=O)N(CCO)Cc3ccccc3)O[C@]3(C(=O)N(Cc4cccc(N5CCCCC5=O)c4)c4ccccc43)[C@H]2C)cc1`, the composite z-score is 1.16 in assay [1]; -0.0247 in assay [2]; 0.505 in [3]; 0.883 in [5]; 0.1 in assay [6]; 0.242 in assay [7]. The results for the composite z-score in assay [8], in assay [9] and in [10] were 0.84, 0.419 and 0.493, respectively. In assay [4], the z-score was -0.166 (inactive).

For `O=C1OCCC=C[C@H]2OC34C=CCN(c5ccc6ccccc6c5)C(=O)[C@H]3N(CCCO)C(=O)[C@@H]4C12` (stereo not given in full), the composite z-score is 0.933 in [1]; -0.258 in assay [2]; 0.637 in [3]; -1.62 in assay [5]; -2.21 in assay [6]; -1.93 in assay [7]. The results for the composite z-score in assay [8], in [9] and in assay [10] were -1.94, -1.8 and -2.42, respectively. Moreover, the z-score in assay [4] is -1 (inactive).

Take `COc1ccc([Si](C)(C)[C@@H]2[C@@H](CC(=O)N3CCC[C@H]3CO)O[C@]3(C(=O)N(Cc4cccc(N5C(=O)COc6ccccc65)c4)c4ccccc43)[C@H]2C)cc1`: the composite z-score in assay [1] is 0.911; in assay [2] it was -0.0948; in assay [3], 0.157; in assay [5] it was 0.723; in assay [6], 0.746; in assay [7], 0.447. The composite z-score in assay [8] was determined as 0.579; in [9], 0.173; in assay [10] it was 0.615. Besides, the z-score in [4] is -1.06 (inactive).

For `NCCCCCNC(=O)[C@H]1C[C@H]2C(=O)N3CCC[C@H]3C(=O)N2[C@H]1c1cccc(OCCO)c1`, the composite z-score in [1] is 0.685; in [2], 0.583; in assay [3] it was 1.1; in [5] it was 0.68; in assay [6] it was 0.703; in assay [7] it was -0.525. Also, the composite z-score in assay [8] is -0.515; in [9], -0.331; in assay [10], 0.896. Besides, in assay [4], the z-score is 0.125 (inactive).

Consider `C=CC[C@H](OC(=O)Nc1ccc(SC)cc1)c1ccc(O)c2ccccc12`, for which the composite z-score is 0.731 in [1]; -0.0313 in assay [2]; 0.296 in assay [3]; 0.972 in assay [5]; 1.29 in assay [6]; 0.961 in assay [7]. The composite z-score in [8] amounted to 1.08; in [9] it was 0.778; in assay [10], 0.932. Moreover, in assay [4], the z-score is -2.98 (inactive).

Turning to `CCCCNC(=O)c1ccc(C#CC(C)(C)C)c(OC(C)=O)c1`, the composite z-score in assay [1] was 0.311; in assay [2], -0.369; in [3], -0.675; in assay [5], 1.11; in assay [6], 1.04; in assay [7], 0.841. For the same molecule, the values for the composite z-score in assay [8], in assay [9] and in assay [10] were 1.44, 0.689 and 1.12, respectively. The z-score in [4] was -1.11 (inactive).
